Data published in PMC4336329 (PLoS ONE, 2015).
The whole screen tested about 310,000 compounds, of which about 14,000 (4.5%) showed an effect of 50% or more. The effect is printed as a negative number. The sample holds strong results, similar compounds and a random draw of the others, so the mix is not that of the screen.

These compounds were tested against human ether-à-go-go-related gene (hERG) potassium channel (human, UniProt Q12809) (assay: primary screen, population patch clamp on CHO cells stably expressing hERG; higher = less effect of the substance).
Sequence of human ether-à-go-go-related gene (hERG) potassium channel (Q12809 whole entry, looked up): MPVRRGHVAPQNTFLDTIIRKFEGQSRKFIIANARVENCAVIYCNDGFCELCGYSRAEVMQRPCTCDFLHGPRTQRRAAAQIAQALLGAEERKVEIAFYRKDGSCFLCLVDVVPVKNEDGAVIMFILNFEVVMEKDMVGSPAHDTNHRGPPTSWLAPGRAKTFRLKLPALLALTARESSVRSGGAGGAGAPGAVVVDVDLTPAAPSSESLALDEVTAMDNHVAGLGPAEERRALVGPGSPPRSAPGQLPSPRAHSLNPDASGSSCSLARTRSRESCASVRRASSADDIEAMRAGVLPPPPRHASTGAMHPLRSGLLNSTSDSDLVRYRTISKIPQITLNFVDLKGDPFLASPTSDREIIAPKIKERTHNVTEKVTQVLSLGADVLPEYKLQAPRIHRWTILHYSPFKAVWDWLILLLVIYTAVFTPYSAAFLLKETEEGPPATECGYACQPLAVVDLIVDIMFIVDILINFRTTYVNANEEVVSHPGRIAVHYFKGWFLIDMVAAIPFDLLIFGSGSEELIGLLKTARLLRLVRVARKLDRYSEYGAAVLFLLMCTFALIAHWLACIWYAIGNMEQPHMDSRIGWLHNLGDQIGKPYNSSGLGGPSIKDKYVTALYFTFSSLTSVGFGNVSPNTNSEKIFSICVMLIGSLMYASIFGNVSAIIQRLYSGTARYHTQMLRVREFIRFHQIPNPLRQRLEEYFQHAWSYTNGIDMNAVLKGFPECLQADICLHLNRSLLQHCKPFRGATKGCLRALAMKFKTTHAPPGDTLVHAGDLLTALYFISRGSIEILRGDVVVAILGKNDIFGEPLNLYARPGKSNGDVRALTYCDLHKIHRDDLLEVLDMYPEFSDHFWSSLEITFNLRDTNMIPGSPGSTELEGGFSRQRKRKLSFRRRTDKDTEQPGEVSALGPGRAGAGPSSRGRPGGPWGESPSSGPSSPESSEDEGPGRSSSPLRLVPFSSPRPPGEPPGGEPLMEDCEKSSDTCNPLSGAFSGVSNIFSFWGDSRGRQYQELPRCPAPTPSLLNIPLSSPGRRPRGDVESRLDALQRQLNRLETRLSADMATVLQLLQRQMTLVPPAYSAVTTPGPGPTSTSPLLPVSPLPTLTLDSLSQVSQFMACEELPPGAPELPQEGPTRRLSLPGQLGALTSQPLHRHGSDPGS
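Note: peak tail current of the secondary pulse compared with the same well before compound.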

SMILES	hERG current change (%, negative = inhibition) at 10uM [%]
Cc1cc(C(=O)CSc2nc(N)cc(=O)[nH]2)c(C)n1CCc1ccc(F)cc1	1.93
COc1cccc(CCNC(=O)C2CCCN(c3ncnc4c3nc3n4CCCCC3)C2)c1OC (stereo not drawn)	-74.7
O=C(CSc1nc2ccccc2s1)Nc1ncccn1	13.4
O=C(COc1ccccc1Br)NCCc1nc2ccccc2[nH]1	-65.3
COc1ccc(S(=O)(=O)N(C)C)cc1NC(C)C(=O)Nc1cccc(C#N)c1 (stereo not drawn)	-23.5
C=CCNCCCCOc1ccc(Br)cc1C.O=C(O)C(=O)O	-41
CNC1=C(N(C(C)=O)c2ccc(Br)cc2)C(=O)c2ccccc2C1=O	11.5
O=C(NCc1ccccc1F)C1CCCN(C(=O)Nc2ccccc2)C1 (stereo not drawn)	3.18
CCCOc1ccc(-c2nc(N3CCN(C)CC3)c3ccccc3n2)cc1	-21.6
Cc1ccc(Cc2nnc(SCC(=O)Nc3c(C)cccc3C)[nH]c2=O)cc1	-9.17
O=[N+]([O-])c1ccccc1/C=C/C=N/Nc1nc(N2CCCCC2)nc(N2CCCCC2)n1	-12.2
Cc1cc(/C=C(/C#N)C(=O)Nc2ccccc2)c(C)n1-c1cccnc1	-28.5
Cc1ccc(S(=O)(=O)N(C)C)cc1NC(=O)c1ccc(-n2cncn2)c([N+](=O)[O-])c1	-38.8
CC1=C(C(=O)OCC(Br)(Br)Br)C(c2cccc([N+](=O)[O-])c2)NC(=O)N1CCCC(=O)O (stereo not drawn)	-3.03
CCOC(=O)C1(CC2CC2)CCN(Cc2ccc3cccc(F)c3n2)CC1	-48.3
CCn1c(CNc2cccc(Cl)c2)nnc1SCC(=O)OC1CCCCC1	-25
Cc1c(NC(=O)/C(C#N)=C/c2ccc(-c3ccc(Cl)cc3)o2)c(=O)n(-c2ccccc2)n1C	-41.5
O=C(OCC(=O)N1CCc2ccccc21)C1CCCN1S(=O)(=O)c1ccc(Cl)cc1 (stereo not drawn)	-17.8
CN1CCN(CCCc2c3c(cc4c2CCC4)CCC3)CC1.Cl	-19.8
Cc1cccc(N2CCN(CCCNC(=O)C3CCCN(c4ncnc5c4nc4n5CCCCC4)C3)CC2C)c1 (stereo not drawn)	-67.8
CC(=O)c1cccc(CN2CCC(C(=O)Nc3ccc(-c4cccc(C)c4)cc3)CC2)c1	2.59
C/C(=N\NC(=O)C1CCCC1)c1ccc(Cl)c(Cl)c1	13.7

SMILES	hERG current change (%, negative = inhibition) at 10uM [%]
Cn1cnnc1SCC(=O)Nc1nc(-c2ccccc2)cs1	-4.33
CN(C)CCNC(=O)c1cc(Br)ccc1Cl	3.14
O=C(CCn1c(=O)oc2ccccc21)Nc1cccc(Cl)c1	-2.8
C/C(=C\c1ccccc1)C(=O)N1CCN(Cc2ccc3c(c2)OCO3)CC1	-51.6
CC(C)CCc1noc(CN2CCC(C(=O)N3CCOCC3)CC2)n1	-6.13
CCCCCCCNC(=O)C1(CC2CC(c3ccc(Cl)cc3)=NO2)CCN(C(=O)Cc2ccc(F)cc2)CC1 (stereo not drawn)	-11
O=C(C[n+]1cc(-c2ccccc2)n2c1CCCCC2)c1ccc(Br)cc1.[Br-]	-52.7
O=C(NN1C(=O)C2C3C=CC([C@H]4CC34)[C@@H]2C1=O)c1ccc(Br)cc1 (stereo partly drawn)	8.18
Cl.Fc1ccc(Cn2nnnc2C(c2ccc(Cl)cc2)N2CCSCC2)cc1 (stereo not drawn)	-1.72
Cc1occc1C(=O)N1CCN(c2ccccc2)CC1	-8.67
COCCn1c(=N)c(S(=O)(=O)c2ccc(F)cc2)cc2c(=O)n3cccc(C)c3nc21	-22.5
C=CCN1C(=O)N/C(=C/c2ccc(C)o2)C1=O	9.15
O=C(CN1CCC(C(=O)c2ccc(F)cc2)CC1)Nc1ccccc1	-29.7
COc1ccc(NC(=O)c2nn(C)c(=O)c3ccccc23)cc1S(=O)(=O)Nc1ccccc1Cl	26
O=C(CSc1ccc2nnc(-c3cccnc3)n2n1)c1ccccc1	-70
Cc1ccc(C(=O)N2CCN(c3ccccc3)CC2)cc1S(=O)(=O)N1CCCC1	-31.2
Clc1ccc(-c2nc(Cc3ccccc3)no2)cc1	11.9
CC(=O)Nc1ccc(C(=O)NNC(=O)c2cccc(C)c2)cc1	-1.91
Cc1ccc(Cn2cc(C(=O)c3ccc(F)cc3)c(=O)c3cc4c(cc32)OCCO4)cc1	-57.1
Cn1c(SCC(=O)N/N=C/C=C/c2ccccc2[N+](=O)[O-])nc2ccccc21	-1.36
Cc1ccc2c(ccc(=S)n2C)c1	22.1
Clc1ccccc1OCCCCn1ccnc1	-2.93

SMILES	hERG current change (%, negative = inhibition) at 10uM [%]
Cc1cc(Br)ccc1NC(=O)CN(C)C(=O)c1ccc(-n2cncn2)c([N+](=O)[O-])c1	-64.4
O=C(CS(=O)(=O)c1cn(Cc2ccc(F)cc2)c2ccccc12)N1CCCCC1	-0.405
CC(C(=O)N(C)Cc1ccccc1)N1CCN(C/C=C/c2ccccc2)CC1 (stereo not drawn)	-78.9
Cc1cc(C)c2nc(-c3ccccn3)cc(C(=O)Nc3ccc(S(=O)(=O)Nc4onc(C)c4C)cc3)c2c1	-2.33
COc1cc2c(cc1OC)-c1cc(OCCN3CCOCC3)nc(=O)n1CC2	-11.5
COc1cccc(C(=O)N2CCC(C(=O)NCc3ccco3)CC2)c1	-14.9
CCOC(=O)C1CCN(S(=O)(=O)CCNC(=O)c2ccccc2)CC1	-2.78
CC(=O)N(\C=C/C=C/C=C1\Sc2ccccc2C1=O)c1ccccc1	-3.47
CS(=O)(=O)N(CC(=O)Nc1ccccc1-c1ccccc1)c1ccccc1	-0.135
CN(CC(=O)Nc1cccc2ccccc12)c1ccc(S(=O)(=O)N2CCOCC2)cn1	11.8
CCN(CC)CCNC(=O)c1ccc(NC(=O)c2c(C)nn(-c3ccc(F)cc3)c2Cl)cc1	-60
O=C(CN1CCN(C(=O)c2ccco2)CC1)Nc1cccc(S(=O)(=O)N2CCCC2)c1	-16.2
COc1ccc2c(c1)c(C(=O)N/N=C/c1ccc(OC)c(OC)c1)c(C)n2C	-39.2
COc1ccc(S(=O)(=O)N2CCC(NC(=O)c3ccccc3)CC2)cc1	17.8
CC(C)c1ccc(NC(=O)c2ccc(Br)o2)cc1	3.82
Cc1nc2ccccc2cc1C(=O)N/N=C/c1cccs1	-6.93
Cc1ccc(S(=O)(=O)N2CCN(C(=O)c3cccc(-n4cccc4)c3)CC2)cc1	-51.3
Cc1cccc(C(=O)NC2CC3CCCC(C2)N3S(=O)(=O)c2ccccc2)c1 (stereo not drawn)	-77.2
CCn1c(=O)c2ccccc2n(Cc2ccc([N+](=O)[O-])cc2)c1=O	-77
CCOc1ccccc1C(=O)NCCCN1CCN(CCCNC(=O)c2ccccc2OCC)CC1	-53.3
COc1ccc(CCNc2nc(C)cc(C)n2)cc1OC.Cl	17.4
C=CCc1c(C)nc(SC)nc1Nc1ccc(C)cc1	-14.3

SMILES	hERG current change (%, negative = inhibition) at 10uM [%]
O=C(CCCN1C(=O)NC2(CCCC2)C1=O)N1CCN(S(=O)(=O)c2ccccc2)CC1	0.403
Cc1cc(NC(=O)CCCn2cnc([N+](=O)[O-])n2)no1	1.48
CCCCCCCN1CCN=C1N(C)C	-67.7
CCC(CC)C(=O)Nc1cc(C(=O)OC)ccc1C(=O)OC	-15.4
C/C(=N\NC(=O)c1nn(C)c(C)c1Br)c1cccc(NC(=O)c2ccoc2C)c1	-23.2
COC(=O)[C@H](CC(C)C)NC(=O)Nc1ccccc1F	16.6
CN(CCN1CCOCC1)Cc1nc(-c2ccc(Cl)cc2)no1	-28.1
CN1CCN(NC(=O)c2cc(-c3cccc(Cl)c3)nc3ccccc23)CC1	-35.9
CC1CCC(C(C)C)C(OC(=O)COC(=O)c2ccc(=O)[nH]c2)C1 (stereo not drawn)	-8.28
CCN(CC)S(=O)(=O)c1cccc(NC(=O)COC(=O)c2n[nH]c(=O)c3ccccc23)c1	-2.07
CC(=O)NC12CC3CC(C1)CC(C(=O)Nc1nc4ccc(F)cc4s1)(C3)C2	-56.9
O=C(c1cccc([N+](=O)[O-])c1)N1CCCN(C(=O)c2cccc([N+](=O)[O-])c2)CC1	-42
O=C1Nc2ccc([N+](=O)[O-])cc2OC1CCN1CCN(c2ccccc2)CC1 (stereo not drawn)	-47.4
O=C(c1cccs1)N1CCN(Cc2ccccc2)CC1	-12.2
COc1cc(-c2ccc(NC(=O)NC3CC3)c(OC)c2)ccc1NC(=O)NC1CC1	27.9
O=S(=O)(c1ccc(Br)s1)N1CCN(c2ncccn2)CC1	-3.42
CN(Cc1ccccc1)C(=O)CSc1nnc(-c2ccco2)n1-c1ccccc1	-80.2
Cc1noc(NC(=O)c2ccccc2C(F)(F)F)c1C#N	-46
CN(c1ccc(Cl)cc1)c1cc(=O)n(C)c2ccccc12	-51.8
CCN(CC)CCNC(=O)c1ccc(CS(=O)(=O)c2ccccc2C)o1	-24
Cc1ccc(NC(=O)Cn2ccsc2=N)cc1S(=O)(=O)N(C)C.Cl	-13.4
